Screening results from PubChem BioAssay.
An excerpt weighted towards active compounds, which were near 11% of everything screened.
KDM4E inh: JMJD2E (human) inhibition; B2RXH2; JMJD2E catalytic domain, FDH-coupled NADH fluorescence (FDH is formaldehyde dehydrogenase); Potency, µM (series often up to 57.1 µM), for the others: at the top dose activity change, negative = inhibition, usual class: inhibitors; actives 1.6% (n = 230,000); AID 2147;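 note: potency is the fitted concentration of half-maximal effect; 0% = wells with enzyme and -100% = buffer wells without enzyme; nearly all actives have a fitted effect of over 50% in size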
Target sequence (B2RXH2 1-337 limits assumed): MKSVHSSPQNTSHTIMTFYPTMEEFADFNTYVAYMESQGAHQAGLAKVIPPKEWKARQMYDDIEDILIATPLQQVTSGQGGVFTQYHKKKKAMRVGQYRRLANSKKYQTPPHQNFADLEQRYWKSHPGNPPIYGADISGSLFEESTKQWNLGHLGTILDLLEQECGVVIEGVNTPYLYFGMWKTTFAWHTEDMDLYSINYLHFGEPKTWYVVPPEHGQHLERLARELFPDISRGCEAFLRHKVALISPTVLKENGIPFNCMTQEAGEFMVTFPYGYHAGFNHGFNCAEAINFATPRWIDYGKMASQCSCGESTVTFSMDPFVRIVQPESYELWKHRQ
PNC inhibitor: inhibitors of perinucleolar compartment assembly. PC3M PTB-GFP, PNC prevalence imaging, 16 h; stronger effect = lower value. activity change (PNC), negative = inhibition, % at 10 µM. actives 3.1% (n = 140,000). AID 2417;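 active = readout at or below -70, meaning at least 70% loss of cells showing the perinucleolar compartment, a nuclear body marking cancer cells; inconclusive = readout between -30 and a set limit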;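 note: plate controls were DMSO wells for no effect and camptothecin positive control wells for full effect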
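PC3M cells stably expressing PTB-GFP, 750–1000 cells/well, treated 16 h at 37 °C with compound (23 nl of library stock), in duplicate. After paraformaldehyde fixation and Hoechst stain, imaged at 20x; PNC prevalence scored by image analysis.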
ALDH1A1 block: blocks purified human ALDH1A1 activity. Purified ALDH1A1, NADH fluorescence, propionaldehyde substrate. Potency, µM (top dose mostly 75.3 µM), for the others: at the highest dose activity, negative = inhibition, most hits filed as inhibitors. actives 7.3% (n = 220,000). AID 1030;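 note: potency is the fitted concentration of half-maximal effect; plate controls were no enzyme wells and a reference inhibitor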
HPGD inh: HPGD (human) dehydrogenase inhibition | P15428 | purified HPGD, NADH fluorescence kinetic, PGE2 substrate | Potency, µM, for inactives: at the highest dose activity change, negative = inhibition, most hits filed as inhibitors | actives 4.3% (n = 150,000) | AID 894; note: potency is the fitted concentration of half-maximal effect
Target sequence (P15428 whole entry, looked up): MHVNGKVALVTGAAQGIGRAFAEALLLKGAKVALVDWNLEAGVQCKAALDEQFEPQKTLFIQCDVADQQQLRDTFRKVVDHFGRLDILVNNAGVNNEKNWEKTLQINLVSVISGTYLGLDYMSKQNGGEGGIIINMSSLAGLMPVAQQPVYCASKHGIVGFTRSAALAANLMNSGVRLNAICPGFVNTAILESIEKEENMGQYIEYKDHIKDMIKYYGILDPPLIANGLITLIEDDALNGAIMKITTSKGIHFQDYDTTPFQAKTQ
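NADH formation kinetics: reaction with 30 uM PGE2 and 1 mM NAD+ (final), 20 nM enzyme, Tris-HCl pH 8 with Tween 20, after 15 min compound preincubation at room temperature. Fluorescence change, last versus first of five reads.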
Active calls of the source: *; [ ] = dose if it differs, or a comment. Unless noted, calls come from the whole dose curve; as a rule, active = well fitted inhibition curve with a large enough effect (not every such curve was filed as active); inconclusive = small, poorly fitted or top-dose-only effect, or another doubt; inactive = no such curve, though single readings can be large or run the other way. Unless noted, % is set by controls: 0 for no effect and ±100 for the full control effect.

For O=C(Cc1ccc(Cl)cc1)Nc1ccc(N2CCCC2)cc1 the results were KDM4E inh -18.1%, PNC inhibitor 23.7, ALDH1A1 block 1.1% and HPGD inh -10.1%.
For Clc1ccccc1-c1cncnc1NCc1cccs1 the results were ALDH1A1 block 23.4%.
For Cc1ccc(Cl)cc1N1CCN(C(=O)CSc2nnc3n2C(C)(C)Cc2ccccc2-3)CC1 the results were KDM4E inh -1.5%, PNC inhibitor -21.5, ALDH1A1 block inconclusive and HPGD inh -8.3%.
`COc1cccc(NC(=O)/C=C\c2ccc(Cl)cc2)c1` gave KDM4E inh 2.3%, ALDH1A1 block inconclusive and HPGD inh -15.3%.
`CN(c1ccccc1)c1ccc(/C=C(\C#N)c2nnc3n2CCCCC3)cc1[N+](=O)[O-]` gave KDM4E inh -2.7%, PNC inhibitor -90.8* and ALDH1A1 block inconclusive.
For COc1cc2c3c(c1)C(C)=CC(C)(C)N3C(=O)C2=O the results were KDM4E inh -21.4% and ALDH1A1 block 3.55µM*.
`C[C@@H]1CCCN(CP(=O)(c2ccccc2)c2ccccc2)C1` gave ALDH1A1 block 1.9%[13.5 µM] and HPGD inh -8.3%.
For Nc1nc(SCCO)[nH]c(=O)c1NC(=O)c1ccccc1F the results were KDM4E inh -3.0% and ALDH1A1 block 12.6%.
For CCOc1ccc(NC2=NCC(=O)N2Cc2cccs2)cc1 the results were KDM4E inh -28.0%, PNC inhibitor -104.8*, ALDH1A1 block inconclusive and HPGD inh -16.2%.
For Cc1cc(SCC(=O)Nc2cccc(S(N)(=O)=O)c2)c(C)cc1Br the results were KDM4E inh -15.2% and ALDH1A1 block 9.9%.
Screening COC(=O)C1(c2ccccc2)NC(c2ccc(O)cc2)C2C(=O)N(c3ccc4c(c3)OCO4)C(=O)C21 (centres undefined) returned KDM4E inh -8.5%.
`O=C(CCCN1C(=O)c2cccc3cccc(c23)C1=O)N1CCc2ccccc2C1` gave KDM4E inh inconclusive, PNC inhibitor -29.1, ALDH1A1 block inconclusive and HPGD inh inconclusive.
`CCCC1C2CN(C(C)C)CC=C2C(C#N)=C(N)C1(C#N)C#N` (centres undefined) gave KDM4E inh inconclusive, PNC inhibitor -92.3*, ALDH1A1 block inconclusive and HPGD inh inconclusive.
Cc1cc(C(=O)N[C@H](c2ccccc2)[C@@]2(C)C[C@@H]2[C@@H](C)C(=O)Nc2ccc3ccccc3c2)no1 was read as KDM4E inh -20.8%, PNC inhibitor 33.1, ALDH1A1 block 12.6µM* and HPGD inh -11.3%.
For CC(=O)Nc1ccc(S(=O)(=O)NCC(=O)OCC(=O)N2CCN(c3ccccc3)CC2)cc1 the results were KDM4E inh -1.9%, PNC inhibitor 49.9, ALDH1A1 block 20µM* and HPGD inh -0.3%.
`O=C(NC1CCCC1)C(c1ccncc1)N(Cc1ccccc1)C(=O)Cc1cccs1` (centres undefined) gave KDM4E inh -0.4%, PNC inhibitor -4.5, ALDH1A1 block inconclusive and HPGD inh -23.4%.
For Cc1cc(C)c(C#N)c(SCC(=O)CC(=O)OC(C)C)n1 the results were KDM4E inh -8.5%, PNC inhibitor inconclusive, ALDH1A1 block 16.8% and HPGD inh -5.8%.
Screening CCOC(=O)c1c(C)[nH]c(C(C)=O)c1C returned KDM4E inh -2.6%, PNC inhibitor 24.7, ALDH1A1 block 8.91µM* and HPGD inh -14.7%.
`CCN(CC)S(=O)(=O)c1cccc(S(=O)(=O)N2CCCCC2)c1` gave KDM4E inh -10.6%, PNC inhibitor inconclusive, ALDH1A1 block 3.55µM* and HPGD inh -0.7%.
Screening Cc1ccccc1NC(=S)NCc1cccs1 returned KDM4E inh -5.7%, PNC inhibitor inconclusive, ALDH1A1 block -1.8% and HPGD inh -19.9%.
COc1cc(OC)cc(C(=O)Oc2ccc(/C=N/Nc3nc4ccccc4s3)cc2OC)c1 was read as KDM4E inh 35.5µM*, PNC inhibitor 81.5, ALDH1A1 block 2.2% and HPGD inh inconclusive.
CN1CC(c2ccccc2)C2(SC(=S)N(Cc3ccco3)C2=O)C12C(=O)Nc1ccccc12 (centres undefined) was read as KDM4E inh -4.0%, PNC inhibitor -7.3, ALDH1A1 block -2.1% and HPGD inh -15.5%.
`CC(C)OC(=O)CC12CN3CN(C1)CC(CC(=O)OC(C)C)(C3)C2=O` gave KDM4E inh -11.6%, PNC inhibitor inconclusive, ALDH1A1 block 2.51µM* and HPGD inh -0.8%.
For O=C(CNc1ccccc1OC(F)F)N1CCc2ccccc21 the results were KDM4E inh -1.4% and ALDH1A1 block inconclusive.
COP(=O)(OC)C(NC(=O)Nc1ccccc1)c1ccccc1 (centres undefined) was read as KDM4E inh 5.5% and ALDH1A1 block 10.5%.
`C[C@@H](C(=O)NCc1ccccn1)[C@@H]1C[C@@]1(C)[C@@H](NC(=O)OCc1ccccc1)c1ccccc1` gave KDM4E inh -14.4%, PNC inhibitor 27.2, ALDH1A1 block -14.7% and HPGD inh -7.6%.
COCC(=O)Oc1c(Sc2ccccc2[N+](=O)[O-])c(C)nn1C(C)(C)C was read as KDM4E inh -11.3% and ALDH1A1 block 8.91µM*.
For O=C(CN1CCCCC1)N=Nc1c(O)[nH]c2ccccc12 the results were KDM4E inh 5.1% and ALDH1A1 block 12.6µM*.
Screening O=C(CC1(O)C(=O)Nc2ccccc21)c1ccc(-n2cccc2)cc1 (centres undefined) returned KDM4E inh 9.5%, PNC inhibitor inconclusive, ALDH1A1 block inconclusive and HPGD inh -20.7%.
For CC(=O)N1CCc2cc(C(=O)CN3CCN(C(=O)c4ccco4)CC3)ccc21 the results were KDM4E inh inconclusive, PNC inhibitor inconclusive, ALDH1A1 block 11.2µM* and HPGD inh -5.7%.
Screening C[N+]1(CC(O)COCC2COc3ccccc3O2)CCOCC1 (centres undefined) returned KDM4E inh 8.2% and ALDH1A1 block -3.8%.
`CC(CSc1nc2ccccc2s1)Cn1c(N2CCCC2)nc2c1c(=O)[nH]c(=O)n2C` (centres undefined) gave KDM4E inh 6.4%, PNC inhibitor -9.7, ALDH1A1 block 7.6% and HPGD inh 22.4µM*.
For COC(=O)C1CSc2[nH]c(=O)sc2C1c1ccc(O)c(OC)c1 (centres undefined) the results were KDM4E inh 8.5%, PNC inhibitor inconclusive, ALDH1A1 block 2.51µM* and HPGD inh inconclusive.
`Cc1nn(-c2ccccc2)nc1C(N)=O` gave KDM4E inh inconclusive and ALDH1A1 block 0.7%.
`COc1ccc2c(c1)sc(=N)n2C` gave KDM4E inh -26.2% and ALDH1A1 block 20µM*.
For Cc1ccccc1Nc1nc(-c2sc(NC(=O)c3ccco3)nc2C)cs1 the results were KDM4E inh -4.9%, PNC inhibitor -0.5, ALDH1A1 block 20µM* and HPGD inh inconclusive.
